Here are results for 93 molecules from ChEMBL document CHEMBL3988442, “University of Dundee, Small-Polar-MMV Screening Library” (2021).

Structures are written as SMILES. In all, about 69,000 compounds went through this assay and about 950 (1.4%) showed an effect of 50% or more. What follows is part of a selection rich in strong results, with near analogues and random picks from the rest.

The assay has as its system Mycobacterium tuberculosis. Description: Cornell M. t heat shock assay. Further: in the data most compounds retested in dose-response had high values. Set-up: dose or concentration left out as unconfirmed. In kind it is functional, organism-based.
As to `O=C(O)C(F)(F)F.O=C(O)C(F)(F)F.O=C(O)C(F)(F)F.O=C1CO[C@@H]2CN(Cc3ccncc3)C[C@H]2N1Cc1ccncc1`, the “Percent Effect” value is on record as -33.4%.
Consider `Cl.O=C(CCc1cccc(C2CCNCC2)n1)N1CCCCC1`, for which the “Percent Effect” value was -1.304%.
Take `CC(C)N(C)Cc1cncc2c1CCN(CC1CC1)C2.Cl.Cl.Cl`: the “Percent Effect” value is listed as 9.593%.
As for `Cn1ccc(-c2cc(C(=O)N3CCC(C(N)=O)CC3)c3ccccn23)n1`, the figure is 6.568%; as for `Cc1nc(CN2CCc3nc(N4CCCC4)nc(NC(C)C)c3C2)cs1`, 104.3%; as for `COc1ccc(F)cc1C(=O)N1C[C@H]2C[C@H](OC)C[C@H]2C1`, -3.804%.
Next, `Cn1cc(CN2CCC3(CC2)CCN(C(=O)c2cscn2)CC3)cn1.O=C(O)C(F)(F)F`: -25.9%; `COCC1c2c(cnn2C)CCN1C(=O)c1cc(C)on1.O=C(O)C(F)(F)F` (stereo not drawn): 28.69%.
As for `O=C(C[C@@H]1COC[C@H]2CN(C(=O)c3cccnc3)C[C@@H]12)N1CCOCC1.O=C(O)C(F)(F)F`, the figure is -5.703%; as for `CCCOc1ccc(CNc2cncc(-n3cccn3)n2)cc1`, 63.69%.
For the molecule `Cc1ccc(CNC2CC3(CCN(CCO)CC3)c3ccccc32)s1.O=C(O)C(F)(F)F.O=C(O)C(F)(F)F` (stereo not drawn), the “Percent Effect” value is reported as 0.5733%.
Next, `Cc1ccc(CN2CCc3c(COCC4CC4)nn(C)c3C2)s1.O=C(O)C(F)(F)F`: -29.84%; `Cc1csc(NC(=O)c2cnc(C3CCCN(C)C3)cn2)n1` (stereo not drawn): 23.5%.
As for `O=C(CN1CCc2ccccc21)Nc1ccc(OC(F)F)cc1`, the figure is 99.06%; as for `Cc1ccc(CN2CC[C@@H]3OCCN(Cc4ccncc4)[C@H]3CC2)s1.O=C(O)C(F)(F)F.O=C(O)C(F)(F)F.O=C(O)C(F)(F)F`, 43.06%; as for `O=C(c1cccnc1SCc1ccccc1)N1CC[C@@H](O)C1`, 7.782%.
Next, `Cc1cc(=O)[nH]c(-n2nc(C)c(CCC(=O)NCc3ccco3)c2C)n1`: 61.79%; `CCCn1cnnc1CNC(=O)C1COc2cc(OC)ccc2C1` (stereo not drawn): -11.02%.
On to `COCCC(=O)Nc1ccnn1-c1ccccc1`, for which the “Percent Effect” value was -7.442%.
As to `COCC(C)NCc1ccc2[nH]c(C)c(C)c2c1` (stereo not drawn), the “Percent Effect” value is -11.87%.
As for `COc1ccc(CNC(C)Cn2cccn2)cc1F` (stereo not drawn), the “Percent Effect” value is reported as -3.821%.
As for `CCCc1cc(=O)[nH]c(-n2nc(C3CC3)cc2N)n1`, the figure is 101.7%; as for `CCOc1cccc2c1OCC(=O)N(c1ccc3c(c1)OCO3)C2`, -8.154%; as for `Cc1cc(N2CCC(c3nnc(CN(C)C)n3C3CC3)CC2)ccn1`, -0.4086%.
With `COCCCN(Cc1ccccn1)Cc1ccnn1C1CCCCO1.O=C(O)CC(O)(CC(=O)O)C(=O)O` (stereo not drawn), the “Percent Effect” value came out at -20.24%.
Consider `Cc1cc(C(F)(F)F)nc(CCNC(C)Cn2cncn2)n1` (stereo not drawn), for which the “Percent Effect” value was 16.73%.
As for `COc1cc(N2C[C@@H]3COC[C@]3(COc3ncccc3F)C2)ncn1.O=C(O)C(F)(F)F.O=C(O)C(F)(F)F`, the “Percent Effect” value is reported as -28.64%.
For `CCCN(C(=O)c1cnc(C)cn1)c1nc2c(s1)CCc1c-2cnn1C`, the “Percent Effect” value was -19.73%.
With `CCOCCCn1c(NC(=O)c2cnc(C)s2)nc2ccccc21`, the “Percent Effect” value is reported as -7.023%.
Turning to `CO[C@@H]1CN(c2ccccc2)S(=O)(=O)[C@@]12CCN(C(C)=O)C2`, the “Percent Effect” value is recorded as 16.02%.
Next, `Cc1oncc1C(=O)N1C[C@H](OCc2ccccn2)[C@H]2OCCC[C@H]21.O=C(O)C(F)(F)F`: -20.31%.
Regarding `O=C(NCCc1ccccn1)[C@@]12CCO[C@@H]1CCN(c1ncccn1)C2`, the “Percent Effect” value is reported as -5.799%.
Consider `Cc1ccc(CN2CCC3(CC2)CCN(C(=O)c2cccnc2)C3)o1.O=C(O)C(F)(F)F`, for which the “Percent Effect” value was 41.04%.
For the molecule `CCc1nc(N)nc(N2CCCC3(CN(C)C(=O)O3)C2)c1C` (stereo not drawn), the “Percent Effect” value is reported as -1.052%.
Turning to `COc1c(C)cnc(CNCC(C)C)c1C`, the “Percent Effect” value stood at -4.994%.
Regarding `Cn1cnc(S(=O)(=O)N2CC3(CCN(Cc4ccncc4)C3)C2)c1.O=C(O)C(F)(F)F.O=C(O)C(F)(F)F.O=C(O)C(F)(F)F`, the “Percent Effect” value was 36.02%.
For the molecule `Cc1cccc(CNC2CCCc3c2cnn3Cc2ccccc2)c1.Cl` (stereo not drawn), the “Percent Effect” value is -5.892%.
Next, `Fc1cccc(CN2CCC(c3n[nH]c4ncccc34)CC2)c1F`: -15.12%; `c1cnnc(N2CCCC2CNCc2nc(C3CC3)no2)c1` (stereo not drawn): 52.74%.
In the case of `CC(=O)N1CCN(c2ccc3ccc(C(=O)NC4CCCC4)cn23)CC1`, the “Percent Effect” value was found to be 69.47%.
Next, `Cc1cc(-n2cnnn2)n2ncnc2n1`: -4.919%; `Br.Cc1cc(C)c(N(CC(O)CNCc2ccccc2)S(C)(=O)=O)c(C)c1` (stereo not drawn): 3.921%.
Next, `CN[C@@H]1CCC[C@@H](Oc2ccccc2Oc2ccc(C)cc2)[C@@H]1O`: 50.23%; `CCCc1nc(CN2CCCC(Cn3cncn3)C2)no1` (stereo not drawn): -9.9%; `CC(C)Nc1nc(N2CCCC2)nc2c1CN(c1ncc(F)cn1)CC2`: 18.45%.
Consider `Cc1nnc(NC(=O)CN2CCCC(Cn3cncn3)C2)s1` (stereo not drawn), for which the “Percent Effect” value came to 2.027%.
`CCN(CC)Cc1cn2c(n1)CN(Cc1c(C)noc1C)CC2.O=C(O)C(F)(F)F.O=C(O)C(F)(F)F`: the “Percent Effect” value is -4.28%.
As for `C=C1C(C)(C)[C@H]2CC[C@]1(C(=O)N1CCC(n3cc(CO)nn3)CC1)C2`, the “Percent Effect” value is reported as 11.02%.
Regarding `CC(C)C(=O)N1CCC[C@]2(C(=O)N(C)C)CN(c3ccccn3)C[C@@H]2C1.O=C(O)C(F)(F)F`, the “Percent Effect” value is reported as -34.76%.
For the molecule `Cl.O=C(c1ccccc1Cl)N1CCN(CCc2ccccn2)CC1`, the “Percent Effect” value was determined as -2.792%.
In the case of `CC(C)c1nn(C)cc1CNCc1ccnc(N(C)C)c1.Cl`, the “Percent Effect” value is -35.39%.
With `C=C/C=c1\c(=C/C)oc2c(NCc3ccccc3)ncnc12`, the “Percent Effect” value is -0.4342%.
In the case of `Cc1oncc1C(=O)N[C@@H]1CN(CC2CC2)C[C@@H]2CCCO[C@@H]21.O=C(O)C(F)(F)F`, the “Percent Effect” value came to 28.88%.
With `CN(Cc1ccncc1)C1COC2(CCN(Cc3cccs3)CC2)C1.O=C(O)C(F)(F)F.O=C(O)C(F)(F)F.O=C(O)C(F)(F)F` (stereo not drawn), the “Percent Effect” value was determined as 10.37%.
Next, `CNC(=O)COc1ccc(CNc2cncc(-n3cccn3)n2)cc1`: -4.201%; `Cc1ccccc1C(=O)N1CC[C@@H](N(C)C)[C@@H]1Cc1cnn(C)c1.O=C(O)C(F)(F)F`: -16.62%.
As for `Cc1csc(CN(C)c2cc(C)nc3c(C)c(C)nn23)n1`, the figure is 96.63%.
Consider `Br.O=C(CN(C1=NCCCC1)c1ccccc1)c1ccc(OC(F)F)cc1`, for which the “Percent Effect” value is listed as 95.91%.
Take `Cc1cccc(C2(O)CCN(Cc3ccccc3N3CCCC3)CC2)c1`: the “Percent Effect” value was determined as 106%.
Turning to `CCO[C@H]1COC[C@@H]1NC(=O)c1c[nH]nc1C1CCCCC1`, the “Percent Effect” value is -8.48%.
Next, `CCc1ccc2c(C3CN(S(C)(=O)=O)C3)ncn2c1`: -5.732%; `O=C(c1ccoc1)N1CCc2ncnc(NCc3ccccn3)c2CC1`: 62.71%.
For the molecule `CC1CCN(c2cncc(CCC3CCCN3)n2)CC1.Cl` (stereo not drawn), the “Percent Effect” value was -9.936%.
For the molecule `CC(=O)Nc1nc(C(=O)Nc2ccc(N3CCCCC3)nc2)cs1`, the “Percent Effect” value was determined as 50.82%.
Next, `Cc1csc(CN2CCC[C@]3(C[C@@H](Oc4ccccn4)CO3)C2)n1.O=C(O)C(F)(F)F.O=C(O)C(F)(F)F`: -18.33%; `O=C(N1CCCC1)N1Cc2nccn2CC(CN2CCCC2)C1.O=C(O)C(F)(F)F` (stereo not drawn): -12.61%.
Next, `Cc1cccc(CN2CCc3nnc(CO)n3CC2)n1.O=C(O)C(F)(F)F`: -11.61%.
Regarding `Cc1noc(C2CCN(C(=O)CCc3ccccn3)CC2)n1`, the “Percent Effect” value is given as 13.4%.
Next, `COC(C(=O)NCc1c(C)nc2cc(=O)[nH]n2c1C)c1ccccc1` (stereo not drawn): 5.148%.
As for `CSCCC1c2nc[nH]c2CCN1Cc1ccccc1C(F)(F)F` (stereo not drawn), the figure is -11.51%; as for `CCCN(CC(=O)N1CCNCC1)C(=O)c1cccc(Cl)c1.O=C(O)C(F)(F)F`, 0.5334%.
Regarding `O=C1CCNC(=O)N1CC(=O)N1CCC1c1ccc(F)cc1` (stereo not drawn), the “Percent Effect” value is given as 51.34%.
As for `CCN1CCc2nc(N3CCOCC3)nc(NC(C)C)c2C1`, the figure is 8.22%.
As for `COC(C)(C)Cn1ccnc1-c1cccc(C(C)N(C)C)c1` (stereo not drawn), the figure is -20.81%; as for `COC(=O)C1CCN(C(=O)c2nnc3ccc(Cl)cc3n2)CC1`, 26.61%.
Regarding `Cn1c(CNc2c(F)cccc2-n2cccn2)cc(=O)n(C)c1=O`, the “Percent Effect” value is listed as 6.656%.
As for `Cc1nn(CC(=O)Nc2ccc(F)cc2)c(N)c1C#N`, the “Percent Effect” value is recorded as 51.75%.
On to `CC1CCN(C(=O)C2(Cc3cc(C4CCOC4)no3)CCNCC2)CC1.Cl` (stereo not drawn), for which the “Percent Effect” value was 3.404%.
On to `CN1C(=O)CCC12CCN(c1ccc(C#N)cn1)CC2.O=C(O)C(F)(F)F`, for which the “Percent Effect” value is reported as 8.745%.
In the case of `Cc1nc(C2CCCN2Cc2nccn2CC(F)(F)F)no1` (stereo not drawn), the “Percent Effect” value was -9.202%.
Take `O=c1[nH]c(-c2ccccn2)nc2c1CCN(S(=O)(=O)N1CCCC1)C2`: the “Percent Effect” value was found to be 87.3%.
For the molecule `COc1ccccc1[C@@H]1CN(Cc2ccncc2)C[C@H]1C(=O)O`, the “Percent Effect” value is on record as 45.83%.
As for `CN(Cc1cc2cc(F)ccc2[nH]1)c1cc(C2CCCNC2)ncn1` (stereo not drawn), the figure is 27.99%; as for `CC(C)NC(=O)N1C[C@H](OCc2cccnc2)[C@H]2COC[C@H]21.O=C(O)C(F)(F)F`, 2.427%.
Next, `Cc1cnc(CNC(=O)[C@@]23CCO[C@@H]2CCN(C2CCCC2)C3)cn1.O=C(O)C(F)(F)F`: 35.39%; `Cc1cc(C)n(CC2CCCN2CC(=O)Nc2cc(C(C)C)no2)n1` (stereo not drawn): 66.41%.
In the case of `CC(Nc1nc(-c2ccccc2)nc2c1CCNCC2)c1cccnc1` (stereo not drawn), the “Percent Effect” value came out at 73.2%.
For `CN1Cc2ccccc2CC2(CCN(CCO)CC2)C1=O.O=C(O)C(F)(F)F`, the “Percent Effect” value is 19.63%.
Take `CCc1[nH]c2c(CNc3nc(C)cc(NC)n3)cc(C)cc2c1C`: the “Percent Effect” value is 100.6%.
As to `CNC(=O)C1Cn2ccnc2C2(CCN(Cc3cccnc3)CC2)O1.O=C(O)C(F)(F)F.O=C(O)C(F)(F)F.O=C(O)C(F)(F)F` (stereo not drawn), the “Percent Effect” value was -3.867%.
Next, `O=C(O)C1(Oc2cccc(F)c2)CCN(C2CCOCC2)CC1`: 1.505%; `Cc1cccnc1CN1CC[C@H](Oc2cccc(F)c2)[C@@](C)(O)C1`: 104.4%; `O=C(NC1CC1)[C@@H]1CCO[C@@H]2CCN(Cc3ccsc3)C[C@H]21.O=C(O)C(F)(F)F`: -0.7242%.
